For 12 compounds, Potency results are on record in PubChem BioAssay (NCATS).

SMILES strings stand for the structures. Inconclusive results are not listed. A call without a number means that no potency is given here. Calls of active or inactive are those of the source. Calls come from the whole dose curve; as a rule, active = well fitted cell-killing curve with a large enough effect; inconclusive = small, poorly fitted or top-dose-only effect; inactive = no such curve, though single readings can be large or run the other way.
Potency is the fitted concentration of half-maximal effect.

The assay can be described thus: qHTS of pediatric cancer cell lines to identify multiple opportunities for drug repurposing: Primary screen for SK-N-MC cells (AID 1347093). As to conditions: SK-N-MC viability, CellTiter-Glo luminescence, 48 h; series mostly up to 46 µM. In short, it runs like this: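 Metabolically active cells were quantified by ATP-dependent luminescence (CellTiter-Glo, 15 min at room temperature) following 48 h treatment. Cells had been plated at 500-1,000 per well and settled for 5 h beforehand.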
For orientation: In qHTS, concentration-response curves come from the screen itself.
As to `CC(C)=CCNc1ncnc2c1ncn2[C@@H]1O[C@H](CO)[C@@H](O)[C@H]1O`, the Potency is 3.76 µM (active).
For `CCC1=C[C@@H]2CN(C1)Cc1c([nH]c3ccccc13)[C@@](C(=O)OC)(c1cc3c(cc1OC)N(C)[C@H]1[C@@](O)(C(=O)OC)[C@H](OC(C)=O)[C@]4(CC)C=CCN5CC[C@]31[C@@H]54)C2`, the Potency is 0.0168 µM (active).
For `COc1cc2c(cc1OC)CN(C(=O)[C@H](C)N[C@@H](CCc1ccccc1)C(=O)O)[C@H](C(=O)O)C2` the value was “inactive”; for `O=C(O)[C@@H](O)[C@H](O)[C@H](O)[C@@H](O)C(=O)O`, “inactive”; for `CC(=O)OCC(=O)Nc1cc(C#N)cc(NC(=O)COC(C)=O)c1Cl`, “inactive”.
To `O=C(Nc1ccc(S(=O)(=O)N2CCOCC2)cc1)c1cc(Cl)ccc1NS(=O)(=O)c1ccc(Cl)s1` belongs 18.8 µM (active); to `C[C@]12CCC(=O)C=C1CC[C@@H]1[C@@H]2[C@@H](O)C[C@@]2(C)[C@H]1CC[C@]2(O)C(=O)COC(=O)CCC(=O)O`, “inactive”.
To `CC1(C)S[C@@H]2[C@H](NC(=O)C(c3ccccc3)S(=O)(=O)O)C(=O)N2[C@H]1C(=O)O` (some centres not stated) belongs “inactive”; to `CCc1cc2cc(OC)c(OC)cc2c(Cc2ccccc2)n1`, “inactive”.
For the compound `CC(=O)Nc1ccc(S(=O)(=O)Nc2cc(C)on2)cc1`, the Potency result was “inactive”.
For `CCCCCCCCCCCCCCCCCCNC(=O)OC1CCN(C(=O)OC[C@H](COC(=O)N(Cc2cccc[n+]2CC)C(=O)c2ccccc2OC)OC)CC1`, the Potency is 8.41 µM (active).
As to `CCNC(=O)NCCCOc1cccc(CN2CCCCC2)c1`, the Potency result was “inactive”.
